Test results as given in paper PMC11062922 (Nature Chemical Biology, 2023).
Like-named read-outs stand apart in the source and are kept apart here.

Experiments:
Design in all cases: species or system human, MV4-11 + K-562 + COLO205 + SK-N-BE2 + OVCAR-8
[1] = system: DHCR24; conditions: read-out: apparent Kd; compound concentrations: 100 nM and 1000 nM (sheet 'Samples'), CATDS: 0.35595473001681699; n = 1
[2] = system: EIF5B; conditions: read-out: apparent Kd, compound concentrations: 100 nM and 1000 nM (sheet 'Samples'), n = 1
[3] = system: TOP2B; conditions: read-out: apparent Kd; compound concentrations: 100 nM and 1000 nM (sheet 'Samples'), CATDS: 0.32838798877743502; n = 1
[4] = system: EGFR; conditions: read-out: apparent Kd, compound concentrations: 100 nM and 1000 nM (sheet 'Samples'), n = 1
[5] = system: NQO1; conditions: read-out: apparent Kd; compound concentrations: 100 nM and 1000 nM (sheet 'Samples'), CATDS: 0.35542679551124801; n = 1
[6] = system: EPHB6; conditions: read-out: apparent Kd, compound concentrations: 100 nM and 1000 nM (sheet 'Samples'), n = 1
[7] = system: ERBB3; conditions: read-out: apparent Kd; compound concentrations: 100 nM and 1000 nM (sheet 'Samples'), CATDS: 0.19609805104920999; n = 1
[8] = system: MAP4K5; conditions: read-out: apparent Kd; compound concentrations: 100 nM and 1000 nM (sheet 'Samples'), CATDS: 0.26674698552626502; n = 1
[9] = system: NLK; conditions: read-out: apparent Kd; compound concentrations: 100 nM and 1000 nM (sheet 'Samples'), CATDS: 0.30347996318959403; n = 1
[10] = system: FLT4; conditions: read-out: apparent Kd; compound concentrations: 100 nM and 1000 nM (sheet 'Samples'), CATDS: 0.213105830255753; n = 1
[11] = system: GAK; conditions: read-out: apparent Kd, compound concentrations: 100 nM and 1000 nM (sheet 'Samples'), n = 1
[12] = system: MAP2K5; conditions: read-out: apparent Kd; compound concentrations: 100 nM and 1000 nM (sheet 'Samples'), CATDS: 0.176800836122779; n = 1
[13] = system: PDGFRB; conditions: read-out: apparent Kd, compound concentrations: 100 nM and 1000 nM (sheet 'Samples'), n = 1
[14] = system: EPHA7; conditions: read-out: apparent Kd; compound concentrations: 100 nM and 1000 nM (sheet 'Samples'), CATDS: 1; n = 1
[15] = system: FECH; conditions: read-out: apparent Kd, compound concentrations: 100 nM and 1000 nM (sheet 'Samples'), n = 1
[16] = system: FLT3; conditions: read-out: apparent Kd; compound concentrations: 100 nM and 1000 nM (sheet 'Samples'), CATDS: 0.119493571435742; n = 1
[17] = system: MELK; conditions: read-out: apparent Kd; compound concentrations: 100 nM and 1000 nM (sheet 'Samples'), CATDS: 0.102611877302843; n = 1
[18] = system: MERTK; conditions: read-out: apparent Kd; compound concentrations: 100 nM and 1000 nM (sheet 'Samples'), CATDS: 0.11247191939654499; n = 1
[19] = system: RET; conditions: read-out: apparent Kd; compound concentrations: 100 nM and 1000 nM (sheet 'Samples'), CATDS: 0.43241388330783698; n = 1
[20] = system: SIK2; conditions: read-out: apparent Kd; compound concentrations: 100 nM and 1000 nM (sheet 'Samples'), CATDS: 0.136273413737004; n = 1
[21] = system: RIPK2; conditions: read-out: apparent Kd, compound concentrations: 100 nM and 1000 nM (sheet 'Samples'), n = 1
[22] = system: PLK1; conditions: read-out: apparent Kd; compound concentrations: 100 nM and 1000 nM (sheet 'Samples'), CATDS: 0.37077800289250101; n = 1
[23] = system: EPHA1; conditions: read-out: apparent Kd; compound concentrations: 100 nM and 1000 nM (sheet 'Samples'), CATDS: 0.132169396234084; n = 1
[24] = system: EPHA2; conditions: read-out: apparent Kd; compound concentrations: 100 nM and 1000 nM (sheet 'Samples'), CATDS: 7.9638266315165504E-2; n = 1
[25] = system: EPHA4; conditions: read-out: apparent Kd; compound concentrations: 100 nM and 1000 nM (sheet 'Samples'), CATDS: 5.73813509995778E-2; n = 1
[26] = system: EPHA5; conditions: read-out: apparent Kd; compound concentrations: 100 nM and 1000 nM (sheet 'Samples'), CATDS: 6.5260226509332095E-2; n = 1
[27] = system: EPHB2; conditions: read-out: apparent Kd; compound concentrations: 100 nM and 1000 nM (sheet 'Samples'), CATDS: 6.01599429552135E-2; n = 1
[28] = system: EPHB4; conditions: read-out: apparent Kd; compound concentrations: 100 nM and 1000 nM (sheet 'Samples'), CATDS: 8.2169743824678607E-2; n = 1
[29] = system: HSP90B1; conditions: read-out: apparent Kd; compound concentrations: 100 nM and 1000 nM (sheet 'Samples'), CATDS: 5.9403199864953501E-2; n = 1
[30] = system: MAP4K4; conditions: read-out: apparent Kd; compound concentrations: 100 nM and 1000 nM (sheet 'Samples'), CATDS: 6.0397447549850998E-2; n = 1
[31] = system: RIPK3; conditions: read-out: apparent Kd; compound concentrations: 100 nM and 1000 nM (sheet 'Samples'), CATDS: 0.17935532425018; n = 1
[32] = system: TGFBR2; conditions: read-out: apparent Kd; compound concentrations: 100 nM and 1000 nM (sheet 'Samples'), CATDS: 9.6643303505933295E-2; n = 1
[33] = system: TNIK; conditions: read-out: apparent Kd; compound concentrations: 100 nM and 1000 nM (sheet 'Samples'), CATDS: 7.16657274929937E-2; n = 1
[34] = system: TESK2; conditions: read-out: apparent Kd; compound concentrations: 100 nM and 1000 nM (sheet 'Samples'), CATDS: 0.39865436806100402; n = 1

For `Cc1ccc(NC(=O)Nc2ccc(Cl)cc2)cc1-c1ccc(C(=O)Nc2ccncc2)cc1` [GSK1398472A], which potency estimated from few doses [1] is on record?
Its potency estimated from few doses is 1500 nM.

What about the potency estimated from few doses ([2]; CATDS: 0.317916944834297) of the same molecule?
The potency estimated from few doses was 1880 nM.

What about the potency estimated from few doses [3] of the same molecule?
Its potency estimated from few doses is 1750 nM.

`O=C(O[C@H]1CN[C@H](C#Cc2cc3ncnc(Nc4ccc(OCc5cccc(F)c5)c(Cl)c4)c3s2)C1)N1CCOCC1` [GW869810X] was tested. Which potency estimated from few doses ([4]; CATDS: 1) did it give?
The potency estimated from few doses was 72.2 nM.

With `Cl.c1ccc(Cn2ncc3cc(Nc4ncnc5ccccc45)ccc32)cc1` [GW273749A] as the molecule, how does the potency estimated from few doses ([4]; CATDS: 1) read?
Its potency estimated from few doses is 25.4 nM.

What does the source list for `CN(C)C(=O)O[C@@H]1CN[C@@H](C#Cc2cc3ncnc(Nc4ccc(OCc5cccc(F)c5)c(Cl)c4)c3s2)C1` [GSK238063A]?
potency estimated from few doses ([4]; CATDS: 0.84282841422731203): 175 nM; potency estimated from few doses [5]: 1700 nM

Which potency estimated from few doses ([6]; CATDS: 0.25930053020636601) does the source give for `Nc1ncc(-c2ccncc2)c2scc(-c3ccc4c(c3)CCN4C(=O)Cc3ccccc3)c12` [GSK2592465A] here?
Its potency estimated from few doses is 885 nM.

And the potency estimated from few doses [7]?
Its potency estimated from few doses is 1700 nM.

What about the potency estimated from few doses [8] of the same molecule?
Its potency estimated from few doses is 837 nM.

What about the potency estimated from few doses [9] of the same molecule?
Its potency estimated from few doses is 660 nM.

`COc1ccc(N2Cc3cnc(Nc4ccccc4)nc3N([C@@H]3CC[C@@H](O)C3)C2=O)cc1` [RO4383596-000] was tested. Which potency estimated from few doses ([6]; CATDS: 0.20218817743622799) did it give?
The potency estimated from few doses was 1300 nM.

What about the potency estimated from few doses [10] of the same molecule?
Its potency estimated from few doses is 1170 nM.

And the potency estimated from few doses ([11]; CATDS: 0.27304535513380701)?
Its potency estimated from few doses is 756 nM.

What about the potency estimated from few doses [12] of the same molecule?
Its potency estimated from few doses is 1750 nM.

What about the potency estimated from few doses ([13]; CATDS: 0.165477129932846) of the same molecule?
Its potency estimated from few doses is 2060 nM.

With `COc1cccc(NC(=O)NCCNc2ccnc(Nc3ccc(F)cc3)n2)c1` [GSK1379879A] as the molecule, how does the potency estimated from few doses [14] read?
Its potency estimated from few doses is 2400 nM.

What does the source list for `COc1cc2c(cc1OC)C(=C(Nc1ccccc1)c1cccc(CN)c1)C(=O)N2` [BIBF0846CL]?
potency estimated from few doses ([15]; CATDS: 0.35888442724353598): 62.1 nM; potency estimated from few doses [16]: 829 nM; potency estimated from few doses [17]: 1410 nM; potency estimated from few doses [18]: 1010 nM; potency estimated from few doses ([13]; CATDS: 0.104628993679762): 1310 nM; potency estimated from few doses [19]: 45.3 nM; potency estimated from few doses [20]: 560 nM

For `Cn1cncc1-c1cc2c(Nc3ccc(OCc4ccccc4)cc3)ncnc2cn1` [GW281179X], which potency estimated from few doses ([4]; CATDS: 0.48641322117949298) is on record?
Its potency estimated from few doses is 124 nM.

What about the potency estimated from few doses ([21]; CATDS: 0.514367617378505) of the same molecule?
Its potency estimated from few doses is 111 nM.

With `COc1ccc(COc2cc(-n3cnc4ccccc43)sc2C(N)=O)cc1` [GSK1024304A] as the molecule, how does the potency estimated from few doses ([2]; CATDS: 0.290212668862731) read?
The potency estimated from few doses was 1710 nM.

What about the potency estimated from few doses ([15]; CATDS: 0.34999062122036301) of the same molecule?
The potency estimated from few doses was 1150 nM.

And the potency estimated from few doses [22]?
Its potency estimated from few doses is 1030 nM.

With `Nc1ncc(-c2cccc(S(N)(=O)=O)c2)c2scc(-c3ccc(F)c(Cl)c3)c12` [GW856804X] as the molecule, how does the potency estimated from few doses [23] read?
The potency estimated from few doses was 306 nM.

What about the potency estimated from few doses [24] of the same molecule?
Its potency estimated from few doses is 758 nM.

What about the potency estimated from few doses [25] of the same molecule?
Its potency estimated from few doses is 1770 nM.

What about the potency estimated from few doses [26] of the same molecule?
Its potency estimated from few doses is 1210 nM.

What about the potency estimated from few doses [27] of the same molecule?
Its potency estimated from few doses is 1530 nM.

And the potency estimated from few doses [28]?
The potency estimated from few doses was 710 nM.

What about the potency estimated from few doses ([11]; CATDS: 7.0423696237644606E-2) of the same molecule?
The potency estimated from few doses was 1000 nM.

And the potency estimated from few doses [29]?
Its potency estimated from few doses is 1590 nM.

What about the potency estimated from few doses [30] of the same molecule?
The potency estimated from few doses was 1510 nM.

And the potency estimated from few doses ([21]; CATDS: 0.101348300005731)?
Its potency estimated from few doses is 475 nM.

And the potency estimated from few doses [31]?
Its potency estimated from few doses is 196 nM.

And the potency estimated from few doses [32]?
Its potency estimated from few doses is 518 nM.

And the potency estimated from few doses [33]?
The potency estimated from few doses was 961 nM.

Which potency estimated from few doses ([4]; CATDS: 0.67043836864821504) does the source give for `Cl.O=S(=O)(CCNCc1ccc(-c2ccc3ncnc(Nc4ccc(OCc5cccc(F)c5)c(Cl)c4)c3c2)o1)c1ccccc1` [GW633459A] here?
Its potency estimated from few doses is 597 nM.

And the potency estimated from few doses [34]?
The potency estimated from few doses was 1830 nM.

Which results are given for `C#Cc1cccc(Nc2ncnc3cc(OC)c(OC4CCN(C)CC4)cc23)c1` [BI00007366]?
potency estimated from few doses ([4]; CATDS: 0.27319466125259201): 1300 nM; potency estimated from few doses ([11]; CATDS: 0.38094365160878402): 634 nM; potency estimated from few doses ([21]; CATDS: 0.36838569788984799): 674 nM
